In all, about 52,000 compounds went through this assay and about 1,700 (3.3%) were called active. The sample holds actives, similar compounds and a random draw of the others, so the mix is not that of the screen. Unmarked numbers belong to inactive results. No stated cut-off is given here; in the data, active means survival mostly below about 52% (no sharp cut-off); inactive means mostly above about 56%.

The test deals with Wild type. As to the kind of experiment: S. aureus survival, RN4220 and DeltatarO strains – OD600, teichoic acid synthesis inhibitors, primary screen (AID 463173). The conditions noted are these: S. aureus RN4220 wild type/DeltatarO growth, OD600, 18 h, hits give low values, screened at 18.75 µg/mL (by protocol).
Take `CCOC(=O)C(C)NC(=O)c1c(C)oc2ncn(CC(C)C)c(=O)c12` (configuration not stated): the survival was 72%. With `CNC(=O)C(=O)NCC(c1ccc2c(c1)OCO2)N1CCOCC1` (configuration not stated) the figure was 113%; with `COc1ccc(CNC(=O)c2ccc3c(c2)NC(=O)C(CS(=O)(=O)Cc2ccccc2Cl)N3)cc1` (configuration not stated), 49%; with `Cc1cccc(C(=O)Nc2nc(-c3nnn(-c4cc(F)ccc4F)c3C)ns2)c1`, 133%. The same measure for `Cc1cc(C)n(-c2nc3cc(Cl)c(Cl)cc3nc2Nc2ccc(F)cc2C)n1`: 82%; for `Cc1cccc2nc(-c3ccccn3)c(Nc3ccccc3)n12`: 21% (active). The same measure for `Cc1cccc(OCc2cc(=O)n3c4c(sc3n2)CCCC4)c1C`: 128%. Consider `CCc1ccc(NC(=O)CSc2nc3c([nH]c4ccccc43)c(=O)n2-c2ccc(C)cc2)cc1`, for which the survival is 159%. The same measure for `COc1ccccc1NC(=O)CSc1nncn2c1cc1sccc12`: 96%.

`Cc1nc2cc(C(=O)NCCC3=CCCCC3)ccc2n1-c1ccc(Br)cc1`: the survival is 75%.

Take `Fc1ccc(-c2cc(C(F)(F)F)nc(NCc3ccccc3)n2)cc1`: the survival is 93%. With `CCOc1ccc(C(=O)Nc2ccc(-n3nncc3-c3ccccc3)cc2)cc1OCC` the figure was 135%. Take `O=C1OC(c2ccccc2)=C/C1=C/N1CCOCC1`: the survival is 116%.

In the case of `CC1=C(c2ccc(C(C)C)cc2)S(=O)(=O)N=C1N1CCC(C(=O)NCCc2ccco2)CC1`, the survival is 1% (active). The same measure for `CC(=O)N1CCc2c(sc3c2c(=O)n(Cc2ccccc2)c(=O)n3Cc2ccccc2Cl)C1`: 98%; for `COCCNC(=O)c1ccc(-c2nc(CN3CCc4ccccc43)c(C)o2)cc1`: 75%. Take `CCc1ccc(-n2nc(C)c3c(C(=O)Nc4ccc(Cl)cc4)cc(C)nc32)cc1`: the survival was 53%. With `Cc1cccc(-n2c(=O)c3c4c(sc3n3cnnc23)CCCC4)c1`, the survival was 72%. For `CCc1ccc(NC(=O)Cn2ncc3c(C)n(Cc4cccc(Cl)c4)c(C)c3c2=O)cc1`, the survival is 86%. With `CCn1c(C(=O)NCc2ccccc2C)cc2oc3ccccc3c21` the figure was 15%.

As to `CC(Oc1ccccc1)C(=O)Nc1c(C(=O)Nc2cccc(F)c2)oc2ccccc12` (configuration not stated), the survival was 57%. As to `Cc1cccn2c(Nc3ccccc3)c(-c3ccc(N4CCOCC4)cc3)nc12`, the survival was 125%. The same measure for `CCOC(=O)c1ccc(CN(Cc2ccc(OC)cc2)S(=O)(=O)c2cccc(C(F)(F)F)c2)cc1`: 73%; for `COc1ccc(Cn2c(CNC(=O)Cc3cccc([N+](=O)[O-])c3)nc3cccnc32)cc1`: -6% (active). For the compound `COc1cccc(OCc2nc3ccccc3n2Cc2ccccc2C)c1`, the survival is 87%. With `Cc1nc2nc(NCc3cccc(Cl)c3)[nH]n2c(=O)c1Cc1ccccc1` the figure was 85%; with `CCOc1ccc(Nc2cc(C(=O)NCc3ccccc3Cl)c3ccccc3n2)cc1`, 92%. The same measure for `CCOc1ccc(CN2CCN(C(=O)c3ccco3)CC2)cc1`: 103%; for `Cc1ccc2nc(-c3ccccn3)c(Nc3ccccc3C)n2c1`: 18% (active).

For `Cc1ccc(OCCCC(=O)Nc2sc3c(c2C(N)=O)CCC(C)C3)cc1` (configuration not stated), the survival was 148%. The same measure for `CC(C)(C)OC(=O)N1CCC(c2c(C(=O)N3CCN(c4ncccn4)CC3)cnn2-c2ccc(F)cc2F)CC1`: 1% (active); for `Cc1ccc(S(=O)(=O)N2CCC(C(=O)NCc3ccccc3Cl)CC2)cc1`: 64%. Take `Cc1nc2nc(SCC(=O)NCCc3ccc(Cl)cc3)nn2c(C)c1Cc1c(F)cccc1Cl`: the survival was -2% (active). As for `Cc1ccccc1CN1c2ccccc2S(=O)(=O)c2ccccc21`, the survival is 73%.

Regarding `C/C=C/C(=O)Nc1ccc(Cl)c(Cl)c1`, the survival was 108%. For `CCn1c(C(=O)NCc2ccc(C)cc2)cc2sc(Cl)cc21`, the survival is 78%. The same measure for `CCc1nc2ccc(C(=O)N3CCN(c4ccccc4F)CC3)cc2nc1CC`: 68%; for `CCN(CC)CCNc1ncnc2c1cnn2-c1cc(Cl)ccc1C`: 98%.

As to `CCCn1cc(S(=O)(=O)c2ccc(CC)cc2)c(=O)c2cc(F)c(N(CC)CC)cc21`, the survival was 68%. In the case of `O=S1(=O)c2ccccc2N(Cc2ccccc2)c2ccccc21`, the survival was 69%. Regarding `O=C(OCc1cc(=O)n2nc(C3CC3)sc2n1)c1ccc(NC(=O)c2ccccc2Cl)cc1`, the survival was 99%. With `Cc1ccc(-c2cn3c(n2)sc2cc(C(=O)NCCCN4CCCCCC4)ccc23)cc1` the figure was -1% (active); with `CCOC(=O)c1c(C)oc2c1c(O)c(N=O)c1ccccc12`, 7% (active). Regarding `CCOC(=O)c1c(C)[nH]c(C)c1S(=O)(=O)N1CCC(C(=O)NCc2ccccc2)CC1`, the survival is 55%. The same measure for `O=C(Nc1cccc2c1CCCC2)N1CCOc2ccc(Cl)cc21`: 83%; for `CCSC(=C(C#N)C#N)c1cc2c([nH]1)CCCC2`: 116%. With `O=C(CSc1nc2c([nH]c3ccccc32)c(=O)n1-c1ccccc1)Nc1ccc2c(c1)OCCO2` the figure was 87%. With `COc1cc(-c2nc(SCC(=O)Nc3ccc(C)cc3)c(-c3ccc(F)cc3)[nH]2)cc(OC)c1OC` the figure was 106%; with `Cc1cccc(-c2nc(CSCC(=O)N3CCN(c4ccccc4)CC3)c(C)o2)c1`, 18% (active); with `CCc1nnc(NC(=O)c2cc(=O)c3cc(C)c(C)cc3o2)s1`, 74%. Regarding `CCc1ccc(NC(=O)Cn2c(=O)n(CCCC(=O)NCc3ccccc3Cl)c(=O)c3ccccc32)cc1`, the survival is 136%.

As for `COc1ccc(OC)c(NC(=O)c2nc(SCc3ccc(F)cc3)ncc2Cl)c1`, the survival was 100%. Consider `COc1ccc(-c2nc(S(=O)(=O)c3ccccc3)c(N3CCC(C)CC3)o2)cc1`, for which the survival was 89%. For `CC(C)N1CCc2nc(SCC(=O)Nc3cccc(F)c3)[nH]c(=O)c2C1`, the survival was 83%. Consider `CCOC(=O)c1c(NC(=O)c2ccc(F)cc2)sc2c1CCC(CC)C2` (configuration not stated), for which the survival was 3% (active). For `COc1ccc(NCc2nc3ccccc3n2CCOc2ccccc2C)cc1`, the survival is 4% (active). Consider `CCOc1ccc(NC(=O)c2oc3ccccc3c2NC(=O)C2CCCCC2)cc1`, for which the survival is 84%.

The values are drawn from PubChem BioAssay AID463173 (ICCB-Longwood Screening Facility, Harvard Medical School, 2010).
